Data on one compound can be found in PubChem BioAssay AID493065 (National Center for Advancing Translational Sciences (NCATS), 2011).

This is one part of the list. Results filed as inconclusive are left out. Values without a mark were called inactive. The call rests on the fitted dose curve; in most records, active means well fitted activation curve with a large enough effect; inconclusive means small, poorly fitted or top-dose-only effect; inactive means flat fitted curve, though single readings scatter.

This test is described as follows: Parental Cell Counter Screen Assay for Epigenetic Modulators: Hit Validation. The following applies: mouse c127i parental cells, 30 h, hits give high values, concentration not given here. From the text: NIH Molecular Libraries Screening Centers Network [MLSCN] NIH Chemical Genomics Center [NCGC] MLSCN Grant: 1 X01 MH079860-01 Assay Provider: Elisabeth D. Martinez, University of Texas SW Medical Center NCGC Assay Overview: This assay is a counter screen for the Locus Derepression (LDR) assay (PubChem AID 1865). The LDR assay detects the derepression of a GFP reporter that is stably integrated in a region of the genome of murine c127i mammary cells that is presumably silenced. Compounds that cause derepression of the locus to express GFP are identified by enumerating GFP positive cells using a laser-scanning microplate cytometer. […] Compounds active in the parental c127i cells are likely fluorescent.
NCGC Assay Protocol Summary: Three hundred cells in 5 uL per well were dispensed into black, clear-bottom 1536-well plates. Twenty-three nL compound was transferred to the assay plate and cells were incubated 30 hours at 37 C. Medium was removed, cells were washed two times with PBS, and fluorescent cells were enumerated as objects between the sizes of 20 to 120 um width and depth using a laser-scanning microplate imager (Acumen Explorer Ex3, TTP Labtech). For further details, see Johnson, RL, Huang, W, Jadhav, A, Austin, CP, Inglese, J, Martinez, ED (2008). A quantitative high-throughput screen identifies potential epigenetic modulators of gene expression. Anal Biochem 375: 237-48.

As to `O=C1NC(=O)N(CCc2ccc(F)cc2)C(=O)/C1=C/C=C/c1ccccc1`, the fluorescent cell count is 3%.
